Screens: PubChem BioAssay, National Center for Advancing Translational Sciences (NCATS)
Only a selection was taken, and hits are over-represented in it overall.
HEK293 cAMP cs – parental HEK293 cAMP activation (counter-screen). parental HEK293 CNG cAMP sensor, membrane potential fluorescence. Potency, µM (doses to about 57.1 µM), without a hit: top-dose activation, most hits filed as activators. hit rate 2.5% among 73,000. AID 938; further: % of control where 0% means no effect; nearly all actives have a fitted effect of over 55% in size
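Parental HEK 293 cells stably expressing a modified CNG channel (no TSHR) report cAMP rise as membrane depolarization. Membrane potential dye with 100 uM RO 20-1724 was loaded for 60 min at room temperature, then compound added for 30 min; fluorescence read at 590 nm.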
Imprint erasure – inducers of genomic imprint erasure in mouse ES cells; mouse ES Peg3-LacZ reporter, beta-gal luminescence, 40 h; Potency, µM (titrated, usually from 60.7 µM), for inactives: at the top dose activity change, positive = activation, usual class: activators; hit rate 0.02% among 110,000; AID 1948
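Each well holds 300 Peg3LacZ-Neo (maternal) female ES cells incubated 40 h at 37C, 5% CO2. LacZ is measured by BetaGlo luminescence, with AC50 and maximum efficacy derived from dose-response curves.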
TSHR agonist – agonists of human thyroid stimulating hormone receptor. Potency, µM (titrated, usually from 57.1 µM), for the others: at the highest dose activation, actives largely listed as activators. hit rate 0.48% among 73,000. P16473. HEK293-CNG-TSHR cells (CNG channel as cAMP sensor), membrane potential dye, cAMP; active means well fitted activation curve with a large enough effect in the main read-out, with a control signal flat, not every such curve was filed as active; inconclusive means small, poorly fitted or top-dose-only effect, or a change in a side signal; inactive means no such curve, though single readings can be large or run the other way; % of control where 0% means no effect;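 further: the control signal comes from parental cells without the receptor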
Target sequence (P16473 whole entry, looked up): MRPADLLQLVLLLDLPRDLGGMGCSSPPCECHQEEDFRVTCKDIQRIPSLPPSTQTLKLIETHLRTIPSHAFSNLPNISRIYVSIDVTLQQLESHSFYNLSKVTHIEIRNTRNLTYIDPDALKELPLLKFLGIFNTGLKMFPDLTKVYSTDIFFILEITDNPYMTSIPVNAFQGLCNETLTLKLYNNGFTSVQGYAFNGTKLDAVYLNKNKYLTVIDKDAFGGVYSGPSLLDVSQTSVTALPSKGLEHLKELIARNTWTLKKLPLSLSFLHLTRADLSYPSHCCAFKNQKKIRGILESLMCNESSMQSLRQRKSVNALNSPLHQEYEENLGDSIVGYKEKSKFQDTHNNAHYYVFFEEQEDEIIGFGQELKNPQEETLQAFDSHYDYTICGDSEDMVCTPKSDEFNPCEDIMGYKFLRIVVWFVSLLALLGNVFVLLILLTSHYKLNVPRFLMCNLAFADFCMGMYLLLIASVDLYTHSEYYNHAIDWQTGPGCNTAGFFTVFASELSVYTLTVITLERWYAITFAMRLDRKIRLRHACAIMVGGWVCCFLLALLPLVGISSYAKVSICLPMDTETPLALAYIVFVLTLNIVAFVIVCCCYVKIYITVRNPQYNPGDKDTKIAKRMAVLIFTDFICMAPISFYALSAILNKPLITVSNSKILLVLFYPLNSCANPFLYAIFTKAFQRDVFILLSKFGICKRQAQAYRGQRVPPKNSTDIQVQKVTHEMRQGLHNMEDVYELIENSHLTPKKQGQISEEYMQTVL
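cAMP rise detected as CNG-channel membrane depolarization by fluorescent dye (emission 590 nm), 30 min after compound, following 60 min dye loading containing 100 uM RO 20-1724 at room temperature. Cells: TSHR/CNG HEK 293, with parental CNG HEK 293 as control.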
* marks the source's active call; other numbers are inactive results; ? = inconclusive; . = not tested or not shown; [ ] = another dose, or the depositor's remark. Unless noted, the call rests on the fitted dose curve; in most records, active means well fitted activation curve with a large enough effect; inconclusive means small, poorly fitted or top-dose-only effect; inactive means no such curve, though single readings can be large or run the other way. Potency means the concentration at half of the fitted maximal effect.

SMILES | HEK293 cAMP cs | Imprint erasure | TSHR agonist
COc1ccc(OC)c(C(c2nnnn2C2CCCC2)N2CCc3ccccc3C2)c1 (centres undefined) | ? | -23% | ?
CCOc1ccc(Br)cc1-c1noc(-c2cccs2)n1 | 20% | 7% | 25µM*
COC(=O)[C@@]1(Cc2ccc(F)cc2)[C@H]2c3cc(C(=O)N4CCCC4)n(CC4CC4)c3C[C@H]2CN1C(=O)c1ccccc1 | 4µM* | -18% | ?
O=[N+]([O-])c1ccc(S(=O)(=O)Cc2ccccc2)c2nonc12 | -8%[11.4 µM] | ? | -3%[11.4 µM]
Cc1ccc(OCc2nnc(-c3ccccc3)o2)cc1 | . | -9%[10.9 µM] | .
O=C(c1ccccc1)c1ccccc1C(=O)N1CCCC1 | 5% | 3% | 23%
Cn1cnnc1SCC(=O)Nc1cc(C(=O)O)cc(C(=O)O)c1 | . | -10%[10.9 µM] | .
Cc1ccc(Cn2c(SCC(C)C)nc3c2c(=O)n(C)c(=O)n3C)cc1 | 25µM* | -13% | ?
O=C(CN(Cc1ccco1)C(=O)CNS(=O)(=O)c1ccccc1)NCc1ccccc1 | 13% | -5% | 20µM*
COc1cccc(NC(=O)c2ccccc2-c2nc(-c3cccc(C)c3)no2)c1 | 16µM* | -19% | ?
CCC(=O)Nc1ccc(CC)cc1-c1nc2ccccc2n(CC(=O)c2ccc(OC)cc2)c1=O | . | 9%[10.9 µM] | .
Cc1ccc(NC(=O)CN2C(=O)C(C)(C)c3ccccc32)cc1 | . | -11%[10.9 µM] | .
Cc1cc(C)n(-c2nc(NCC(C)O)c3c4c(sc3n2)CCCC4)n1 (centres undefined) | 24% | -1% | 16%
Cc1nc2sccn2c(=O)c1S(=O)(=O)Nc1cc(Cl)ccc1O | . | 28%[10.9 µM] | .
Cc1cn2c(=O)cc(COC(=O)c3cccc(NC(=O)c4ccc(C(C)(C)C)cc4)c3)nc2s1 | . | -15%[10.9 µM] | .
CC(=O)Oc1ccc(C(c2ccc(OC(C)=O)cc2)c2ccccn2)cc1 | 2.5µM* | -2% | ?
COc1cc2c(cc1OC)-c1cc(NC3CCCCCC3)nc(=O)n1CC2 | 19% | -12% | 10µM*
O=C1c2ccccc2NC2CCCCCN12 (centres undefined) | 5% | -3% | 7%
CCN(CC)CCNC(=O)c1ccc2c(=O)n3nc(Nc4ccccc4)sc3nc2c1 | . | 14%[10.9 µM] | .
C[C@@H]1C=C[C@](Cc2ccccc2)(C(=O)O)N1C(=O)c1ccccc1 | 14% | 4% | 4%
Cc1ccc(CNC(=O)CSc2c(C(C)C)cnc3c2c(=O)n(C)c(=O)n3C)cc1 | . | 6%[10.9 µM] | .
Cc1ccc2c(CC(=O)NCc3ccco3)coc2c1C | 23% | -16% | 20µM*
c1ccc2sc(N3CCN(Cc4nnnn4CC4CCCO4)CC3)nc2c1 (centres undefined) | 25µM* | -15% | ?
Nc1nc(Cl)nc2c1ncn2[C@@H]1O[C@H](CO)[C@H](O)[C@H]1O | . | -11% | .
CCn1c(CSc2nc3ccccc3s2)nc2ccccc21 | 4µM* | -15% | ?
SMILES | HEK293 cAMP cs | Imprint erasure | TSHR agonist
CC(C)CNC(=O)COC(=O)c1cc(S(=O)(=O)N2CCCCC2)ccc1N1CCOCC1 | 3% | -3% | -2%[11.4 µM]
CC(C)(C)NC(=O)c1ccccc1-c1nc(-c2ccccc2Cl)no1 | 16µM* | -20% | ?
CCOc1ccc(OCC)c(NC(=O)c2cc(S(=O)(=O)N3CCCC3)cn2C)c1 | . | -14%[10.9 µM] | .
CCn1c(CN2CCN(c3cccc(Cl)c3)CC2)nc2c1c(=O)[nH]c(=O)n2C | . | 14%[10.9 µM] | .
COc1ccccc1OCC(=O)NCCS(=O)(=O)N1CCN(c2ccccc2OC)CC1 | . | -6%[10.9 µM] | .
Cc1ccc(-n2ncc3c(NCCCn4ccnc4)ncnc32)c(C)c1 | 1.6µM* | -35% | ?
Cc1onc(-c2ccccc2Cl)c1C(=O)Nc1ccc(OCC(=O)N2CCOCC2)cc1 | 4µM* | -3% | ?
COC(=O)C1(Cc2ccccc2)C=C2C(=C(C(C)C)C(=O)C2C)CN1 (centres undefined) | ? | -5% | ?
COCCN(CC(=O)NC1CCCCC1)C(=O)CSc1nc2ccccc2o1 | ? | -8% | ?
CCOc1ccc(CCNC(=O)c2cc3cccc4c3n2CCS4)cc1 | . | 7%[10.9 µM] | .
C=CC1CN2CCC1CC2[C@@H](O)c1ccnc2ccc(OC)cc12 (some centres undefined) | . | -12% | .
Cc1ccnc(N2CCC(C(=O)Nc3ccc(Oc4ccccc4)cc3)CC2)n1 | 8% | 1% | -2%
CCOc1ccc(-n2c(SCC(=O)Nc3ccc(CC)cc3)nc3c(oc4ccccc43)c2=O)cc1 | . | -5%[10.9 µM] | .
NC(=O)NC(=O)[C@H]1CCCC[C@@H]1C(=O)O | 8%[11.4 µM] | -3%[10.9 µM] | 0%[11.4 µM]
CC(=O)Nc1ccc(SCC(=O)c2cc(C)n(Cc3cccs3)c2C)cc1 | ? | -27% | ?
O=C(CCN1CCN(c2ccccc2F)CC1)Nc1ccccc1F | 29% | -45% | 18%
CCOC(=O)c1cc2sccc2n1CC(=O)N1CCc2ccccc21 | 16µM* | -18% | ?
Cc1cc(C)n(S(=O)(=O)c2ccc(Cl)c(Cl)c2Cl)n1 | 23% | -16% | .
COc1ccc(C(=O)Nn2c(SCC(=O)NCc3ccco3)nc3ccccc3c2=O)cc1 | 20µM* | -30% | ?
COc1ccccc1Nc1nc2ccc(Cl)cc2nc1-n1nc(C)cc1C | . | -2%[10.9 µM] | .
Cc1noc(C)c1S(=O)(=O)N(CC(=O)Nc1ccc(F)cc1F)c1ccc(C(C)C)cc1 | . | -11%[10.9 µM] | .
Cc1ccc2[nH]c(-c3ccc(F)cc3F)cc(=O)c2c1 | . | -15%[97.3 µM] | .
O=C(CC1N=C2c3ccccc3N=C(SCc3ccc(Cl)cc3)N2C1=O)NCCc1ccccc1 (centres undefined) | . | -9%[10.9 µM] | .
COC(=O)[C@@]1(Cc2ccc(F)cc2)[C@H]2c3cc(C(=O)N(C)C)n(Cc4ccc(S(C)(=O)=O)cc4)c3C[C@H]2CN1C(=O)c1ccccc1 | ? | 4% | ?
O=C(c1cccs1)N(CC1CCCO1)c1nc(-c2ccccc2)cs1 (centres undefined) | 16µM* | -12% | ?
SMILES | HEK293 cAMP cs | Imprint erasure | TSHR agonist
CC(C)C(c1nnnn1Cc1ccco1)N1CCN(C2CCCC2)CC1 (centres undefined) | ? | -13% | ?
Cc1cccc(OCc2nnc(SCc3cc(=O)n4cc(Br)ccc4n3)o2)c1 | 13µM* | -5% | ?
Cc1cc(C)n(-c2nc(NCCO)c3c4c(sc3n2)CCCC4)n1 | 17% | -15% | 16%
Cn1cc(S(=O)(=O)N2CCCCCC2)cc1C(=O)NCc1ccccc1Cl | . | -13%[10.9 µM] | .
Cc1cccc2cc(C#N)c(NCCNC(=O)NC3CCCCC3)nc12 | 20µM* | -7% | ?
COc1ccccc1-c1nc(N(C)Cc2ccco2)c2ccccc2n1 | 25µM* | -18% | ?
CCCCC[C@H](O)c1cccc(OCc2ccc3ccccc3n2)c1 | 20µM* | . | ?
O=C(Cc1ccccc1)Nc1nc(-c2cccs2)cs1 | 30% | -17% | 16%
CNc1nc(-c2cccc(C#N)c2)nc2ccccc12 | -14% | 1.3µM* | 0%
Cc1cc(C)cc(NC(=O)Cn2cc(C(=O)C3CCCCC3)c3ccccc32)c1 | . | 1%[10.9 µM] | .
O=c1c2ccccc2n(Cc2cccc(Cl)c2)c(=O)n1CCc1ccccc1 | . | -6%[10.9 µM] | .
Cc1nc2ccc(Br)cn2c1NC(C)(C)C | 24% | -18% | 9%
